Shown are actives, neighbours in structure and some others; about 0.96% of the full set was active somewhere.
MIN6 prolif-1 = induces beta-cell replication in MIN6 cells; MIN6 cells proliferation, ATPlite luminescence, 48 h; cells starved in 0.2% serum; 100% = growth in 10% serum; proliferation, % at 10 µM; 330,000 tested, 0.29% active;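 active = compounds whose signal lies at least 3.5 SD above the mean of all wells on their plate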;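 also: 0% = DMSO-treated cells in low-serum medium and 100% = 10% serum control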
Rtt109 HAT inh = C. albicans Rtt109 histone acetyltransferase inhibition; purified Rtt109/Vps75, ThioGlo CoA-SH fluorescence, 4 h; 330,000 tested, 0.16% active; AID 540336; inhibition, % at 34.9 µM; Q5AAJ8;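 active = inhibition of at least 50% in every replicate; inconclusive = best replicate reaches 50% inhibition but some replicates fall short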
DAGLB inh = blocks human DAGLB lipase activity; inhibition, % at 5.17 µM; Q8NCG7; HEK293T DAGLB membrane lysate, EnzChek fluorogenic substrate; 340,000 tested, 0.059% active; AID 504411; in the data active = inhibition above about 34%;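 also: 0% = enzyme with vehicle and 100% = wells lacking enzyme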
Target sequence (Q8NCG7 whole entry, looked up): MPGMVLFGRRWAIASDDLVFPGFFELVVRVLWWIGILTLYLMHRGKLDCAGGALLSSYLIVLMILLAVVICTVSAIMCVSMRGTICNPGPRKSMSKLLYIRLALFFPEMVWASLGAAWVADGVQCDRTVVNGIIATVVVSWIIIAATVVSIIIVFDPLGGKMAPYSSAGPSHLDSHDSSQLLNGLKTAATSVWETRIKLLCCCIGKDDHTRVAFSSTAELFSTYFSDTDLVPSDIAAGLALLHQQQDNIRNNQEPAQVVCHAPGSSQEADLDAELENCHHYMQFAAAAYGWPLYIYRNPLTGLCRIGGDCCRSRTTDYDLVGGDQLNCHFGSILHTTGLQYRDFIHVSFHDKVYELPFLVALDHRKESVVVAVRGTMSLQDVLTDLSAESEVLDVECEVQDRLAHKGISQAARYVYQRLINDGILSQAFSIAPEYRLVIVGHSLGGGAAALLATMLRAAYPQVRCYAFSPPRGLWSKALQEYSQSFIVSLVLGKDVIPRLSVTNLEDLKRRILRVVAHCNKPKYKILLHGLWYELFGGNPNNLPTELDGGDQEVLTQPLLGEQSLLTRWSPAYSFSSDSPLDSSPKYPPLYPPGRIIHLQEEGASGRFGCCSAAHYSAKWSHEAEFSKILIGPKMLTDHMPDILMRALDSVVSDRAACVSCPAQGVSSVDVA
V-ATPase pHluor = regulators of yeast V-ATPase proton transport | response, % at 10 µM | 350,000 tested, 0.37% active | S. cerevisiae, pHLuorin cytosolic pH fluorescence; in the data active = response mostly above about 7.3%, no sharp cut-off; inactive = mostly below about 5.4%; also: actives read high
HDAC3 inhib = human HDAC3 inhibition | O15379 | recombinant HDAC3, fluorogenic peptide/trypsin coupled, fluorescence | inhibition, % at 8.3 µM | 320,000 tested, 0.15% active; in the data active = inhibition above about 26%, passing the limit was not always enough; inconclusive = no clear call, values can overlap the other calls
MIN6 prolif-2 = MIN6 beta-cell replication induction, confirmed; AID 463095; 920 tested, under 10 active; proliferation increase, % at 50 µM; shares compounds with MIN6 prolif-1; MIN6 beta-cell proliferation, ATPlite luminescence, 48 h; cells kept in 0.2% serum; scaled between 0.2% and 10% serum;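 active = proliferation increase above 40% at any of the four tested concentrations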
* hit, by the source's call; ? = inconclusive; . = no result given.

SMILES	MIN6 prolif-1	Rtt109 HAT inh	DAGLB inh	V-ATPase pHluor	HDAC3 inhib	MIN6 prolif-2
COc1cc(/C=C/C(=O)c2ccc(NS(=O)(=O)c3ccc(C)cc3)cc2)ccc1OC(F)F	-6	-1	6	-1	15	.
COCCCn1c(C(=O)NC2CCCCC2C)cc2c(=O)n3cccc(C)c3nc21 (stereo not given)	4.9*	-13	-1	-2	-4	-6
Cc1ccsc1C(C(=O)NC(C)(C)C)N(Cc1ccco1)C(=O)c1csnn1 (stereo not given)	10*	8	-2	-28	-6	0
CC(=O)Nc1nnc(SCC(=O)NCc2ccc3c(c2)OCO3)s1	13*	1	-1	-1	-1	-2
CCOc1cc(N2CCOCC2)c(OCC)cc1NC(=O)c1cnccn1	9.3*	.	.	.	-4	3
N#Cc1cc2c(N)c(C(=O)Nc3ccccc3)sc2nc1N	-2	.	.	.	-7	.
O=C1OC(c2ccc(Cl)cc2)=N/C1=C\C=C\c1ccco1	-2	22	5	4	?	.
O=C(Nc1nccs1)NC(C(F)(F)F)C(F)(F)F	-4	2	-1	-7	0	.
COc1cccc(/C=N/n2c(C3CCCCC3)n[nH]c2=S)c1	6.9*	3	-5	0	1	-6
CCOc1ccccc1-n1c(SCC(=O)N2CCCc3ccccc32)nnc1-c1cccnc1	6.6*	-7	3	-1	-3	-2
COc1cccc(OC)c1C(=O)NCCN1CCN(C(=O)c2c(OC)cccc2OC)CC1	-3	3	-1	1	.	.
O=C(Nc1cccc(Cl)c1)Nc1ccnc(-c2cccnc2)n1	11*	0	-1	3	-1	5
Nc1ccc(O)c2c1C(=O)c1ccccc1C2=O	0	-5	30	2	-6	.
Clc1ccccc1-c1nc(-c2ccncc2)no1	-2	-2	-1	1	-5	.
CN(C)S(=O)(=O)c1ccc(Cl)c(NC(=O)CSc2nnnn2-c2ccc(O)cc2)c1	.	-2	-2	1	.	.
C=C[C@@]1(C)CC(=O)[C@]2(O)[C@@]3(C)[C@@H](O)CCC(C)(C)[C@@H]3[C@H](O)[C@H](OC(C)=O)[C@@]2(C)O1	17*	0	0	1	-1	6
CC(=O)c1cccc(NC(=O)N2C3CCC2CC(NC(=O)Nc2ccccc2)C3)c1 (stereo not given)	-4	5	-2	0	0	.
CCOC(=O)C1=C(O)C(=O)C(C(=O)OCC)C1 (stereo not given)	.	5	-1	0	.	.
NS(=O)(=O)c1cccc(NC(=O)CCc2ccc(S(=O)(=O)N3CCOCC3)cc2)c1	3	-6	2	0	.	.
CCOC(=O)C1CSc2[nH]c(=O)sc2C1c1ccccc1 (stereo not given)	12*	3	2	0	3	-4
CCOc1ccc(N)c(SSc2cc(OCC)ccc2N)c1	-5	3	-12	-1	0	.
NC(=O)C1CCN(CC(=O)Nc2ccccc2Sc2ccccc2)CC1	7.1*	3	-2	-3	-4	-3
O=C1c2ccccc2C(=O)c2c(NCCCN(CCO)CCO)cccc21	2	13	.	2	.	.
O=C(NCC(=O)N1CCN(c2ccccc2O)CC1)c1ccco1	-2	3	2	1	2	.
Cc1ccccc1-c1nc(CN2CCN(C(=O)c3ccco3)CC2)c(C)o1	8.9*	-1	0	-1	-4	-5
SMILES	MIN6 prolif-1	Rtt109 HAT inh	DAGLB inh	V-ATPase pHluor	HDAC3 inhib	MIN6 prolif-2
CCCc1cc(=O)[nH]c(SCC(=O)NC)n1	4	-2	1	-3	-1	.
CCOc1cc(/C=N/Nc2ccc(S(=O)(=O)Nc3ccccc3C(=O)O)cc2[N+](=O)[O-])cc(Cl)c1O	.	.	33	0	.	.
CN(C)c1ncc(CN2CCC(CO)(CCCc3ccccc3)CC2)s1	7.3*	2	1	3	.	-3
C=CCNC(=O)CN1c2cccc3cccc(c23)S1(=O)=O	-4	-1	-2	4	-4	.
CCCCC(OC(=O)CN1C(=O)COc2ccccc21)C(=O)NC1CCCCC1 (stereo not given)	11*	-16	-3	1	2	-4
Cn1nc(C(F)(F)F)c(C(=O)Nc2ccc(F)cc2)c1Cl	-1	-3	2	-2	-4	.
O=C(c1cccc([N+](=O)[O-])c1)N1CCCC(C(=O)N2CCc3ccccc3C2)C1 (stereo not given)	6.0*	2	-2	-2	1	0
CC(=O)NC1C(=O)SC1(C)C (stereo not given)	-3	.	.	.	4	.
Cc1cc(C)c(NC(=O)CS)c(Cl)c1	-3	10	-1	-1	-9	.
CN1C(=O)c2cccc3c(Br)ccc(c23)C1=O	6	.	.	2	4	.
CN(C)/C=C/C(=O)c1cnc(-c2ccccc2)s1	-4	-6	1	3	5	.
Cc1cc(C)nc(NC(=NCCc2c[nH]c3ccccc23)NC(=O)c2ccco2)n1	12*	-3	4	-1	-4	-5
CCOc1ccc(C(=O)NCC(=O)OCc2c(C)noc2C)cc1	0	6	-2	2	3	.
N#Cc1ccc(C(=O)Nn2cnnc2)cc1	8.2*	-4	-3	1	0	-1
COC(C(=O)Nc1ccnn1C1CCN(Cc2ccc(C)s2)CC1)c1ccccc1 (stereo not given)	9.2*	-4	0	1	.	-3
OCCC1CN(Cc2c(F)cccc2Cl)CCN1C1CCCC1 (stereo not given)	8.1*	-6	-2	-1	-2	0
CN1C(=O)c2cccc3c(Cl)ccc(c23)C1=O	6.9*	-3	0	0	-12	-1
COc1ccc(-c2ccc(N(C)C)cc2)cc1[C@H]1[C@H]2C=CC[C@@H](C)[C@@H]2C(=O)N1Cc1ccccc1	-9	0	-3	6	-3	.
Cc1[nH]nc2ncc(C(=O)c3ccccc3O)cc12	12*	8	1	0	5	2
COc1ccc(N=C2C(=Nc3ccc(OC)cc3)N(c3ccccc3)C(=S)N2C(=O)c2ccc(Cl)cc2)cc1	-2	1	-7	-2	6	.

High-throughput results from PubChem.
